Source: the supplement of paper PMC3334620
The full ranking holds about 33,000 sequences; the median of “E-score (-0.5 to 0.5)” is about -0.0014, and the highest 2% start at about 0.25. What follows is part of a selection rich in the highest values, with near analogues and random picks from the rest.

Target: T1, Cad1 (UniProt P24813)
T1 sequence: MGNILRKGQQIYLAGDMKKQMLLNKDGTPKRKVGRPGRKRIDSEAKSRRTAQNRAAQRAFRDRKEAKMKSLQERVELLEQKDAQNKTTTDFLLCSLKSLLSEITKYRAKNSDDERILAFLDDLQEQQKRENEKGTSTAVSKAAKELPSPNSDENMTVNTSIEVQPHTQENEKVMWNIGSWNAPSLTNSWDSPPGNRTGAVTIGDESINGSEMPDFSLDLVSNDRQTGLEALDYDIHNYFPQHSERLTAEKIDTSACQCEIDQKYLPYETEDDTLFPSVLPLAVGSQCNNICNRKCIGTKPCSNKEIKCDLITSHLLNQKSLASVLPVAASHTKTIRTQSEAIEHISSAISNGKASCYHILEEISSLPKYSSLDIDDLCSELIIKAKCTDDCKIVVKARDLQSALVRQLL
Assay: PBM E-score (8-mer binding enrichment) (E-score (-0.5 to 0.5)); higher = stronger / more preferred TF binding
Details: protein concentration: 100 nM; construct: GST-full length
Outline: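 Yeast transcription factors, full-length or as DNA-binding domains, were expressed with a GST tag using PURExpress in vitro transcription/translation. At about 100-200 nM they were applied to universal all-10-mer Agilent arrays, double-stranded by primer extension on fresh or once-stripped slides. Fluorescent anti-GST detected bound protein, and masliner normalised the scans. E-scores for ungapped eight-base words, pooled with reverse complements, came from the Universal PBM Analysis Suite.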

Sequence | PBM E-score
ATGATTGA | 0.0737
CCGTTGGA | -0.182
ATACGCAA | 0.119
GGAAGAAA | -0.0518
ATGCTTGC | -0.14
CGCGTGAG | 0.269
ATTACCAC | 0.161
AGTTTGGC | 0.109
CTAGCTAG | 0.279
ACTTTCTA | -0.028
CCATATTA | 0.148
GGAAATCA | 0.0778
ATTACAAG | 0.0206
AGCTATTA | 0.0722
ACCAGGCA | -0.169
ACTATTGG | 0.025
CGGGTTTC | 0.179
GTCTAGTA | 0.0789
CGTATGGC | 0.14
GAACATAC | 0.0334
GAACGGAA | -0.0319
GTACTAAA | 0.054
GTATCTGA | 0.0184
TTACATAA | 0.438
CGCTATTA | 0.253
ATTACTCA | 0.325

Sequence | PBM E-score
ACAATACA | 0.0445
ACCGCCTG | -0.142
GATTTATA | 0.319
CACTGCGC | -0.0286
ATCATAAG | 0.0855
ATCCCTTG | -0.131
CAATAACA | -0.0158
TAGCCGAA | -0.0837
ATCCTAAA | -0.12
CTTTACCA | 0.00321
AATTTAAT | 0.252
CGAACTGA | -0.17
ATTAATAC | 0.199
CCTGATTC | 0.0985
ATTTATTA | 0.186
GCCTTCAA | 0.0307
ATACACCA | 0.12
ATTATCGG | 0.0117
TAATACTA | 0.303
CGCGCGCG | 0.214
ATTACTCG | 0.221
GGTAATTA | 0.186
AGATCCTG | -0.0555
CATACACC | 0.00325
AGTCGCGA | 0.285
ACCGCGCG | 0.225

Sequence | PBM E-score
CCTAGCAC | -0.199
GACACAGC | 0.0664
CTTTGAAA | 0.116
CGCCGGCC | -0.124
AACAATAA | 0.211
ATGGTCGC | -0.127
GAAATCGA | 0.0829
CAACTTAA | 0.0842
AATTCGTA | 0.0688
TTGCACAA | 0.0972
TTAGATAA | 0.105
GGCGCGTA | -0.0178
AGCATGCC | -0.111
AGTTAGTC | -0.0819
AGAGCCCT | -0.122
CTAACACC | -0.0338
GCAAGAAC | 0.0479
ACTGCTTA | 0.132
ACCGCCGA | -0.0944
GGAGCAAC | -0.0625
CGCACTAA | 0.155
CCCGCGCC | -0.118
TACAGTAA | 0.0528
CCAGGACA | 0.0769
AGTCGGAA | 0.0204
ATTCGCAC | 0.00983

Sequence | PBM E-score
AACTAATT | 0.217
ACACTAAA | 0.144
TCGCGAGA | 0.165
ACGAACAA | 0.184
CTAAGATA | -0.0701
AAACCGCA | -0.213
AATTTATC | 0.293
AATATAAT | 0.18
AAATATGA | 0.234
ATGTCTGA | 0.129
CACGCCTC | -0.0988
AAACTTAC | 0.0226
GCTGACAC | 0.247
AAATATAA | 0.247
ACCCTAAG | -0.101
ATATACTC | -0.0465
TCGAAACA | 0.251
AGTTCAGA | -0.104
AACATTAA | 0.127
CTGTCGAC | -0.0383
AGCTCACG | -0.0493
ATGACATA | 0.267
TCCAAGAA | -0.0134
ACCTCTTA | 0.153
CCTCCATA | -0.254
ATAACGAC | 0.189

Sequence | PBM E-score
TATATATA | 0.377
CTATCAAA | 0.0734
CCGGTAGC | -0.164
CGTGATTC | -0.021
CCGGTTAG | 0.0658
CATATTCG | 0.129
AATCAACA | 0.275
CGTAACCC | -0.0539
GGATTACA | 0.0354
CGAGCTTC | 0.258
ACGCACCC | -0.147
GGATCCGA | -0.00022
CGTCCGTA | -0.0771
AGGGGCGC | -0.103
CCGTCTAG | -0.128
CTTTGTAA | 0.333
ATTCCCTG | 0.117
AAATTATC | 0.246
ACGCGCTA | 0.109
ACTGACAA | 0.264
CAAGCGCC | -0.119
CACAATTA | 0.00794
ACTTCAGG | -0.041
GGCGCAGA | 0.00055
AATCGATC | 0.215
GATATTCA | 0.0631

Sequence | PBM E-score
ATATAATA | 0.261
CGTTGAAG | -0.178
GTTTAATA | 0.189
ATTACCAA | 0.292
CCCGCGGC | 0.0319
CTGAGTAA | 0.254
CTACCTCA | -0.107
ATTATTCG | 0.195
ACCTGATG | -0.134
AAGCGCTC | 0.0197
CCTGGAAA | -0.0814
ACGCGCAA | 0.206
CGATTGTC | 0.174
CTATCAAG | 0.0773
GGCGGTAA | 0.045
AATTATAT | 0.29
GTATCATA | 0.288
ATGACTAG | -0.129
ACAAATGT | 0.0516
GATTAAGA | 0.18
ACTAATCA | 0.344
AATATCGG | 0.183
CCCCGCCC | 0.114
CCGAAATA | 0.253
ATCATTTC | 0.136
CTTTGTTC | 0.0827

Sequence | PBM E-score
AAATCGGG | 0.0578
ATCTTACC | 0.0255
GTTATTAA | 0.291
TTATATAA | 0.427
ACAGCACG | -0.0152
CGTCGACC | 0.118
ACACGAAG | 0.0492
GTTTATGA | 0.142
AAACCGCG | 0.271
AGACGCCT | -0.1
ATTATAAA | 0.276
TCGATTAA | 0.301
AGGTCTCG | -0.2
AACGGAAA | 0.219
TAAACCCA | 0.119
CGTAACTA | -0.001
ACAGCTGA | -0.0375
ACCAATAG | -0.201
ATTCGGGG | 0.0825
CGCGCAAC | 0.2
CGCGCGGA | 0.212
CCTAATTC | -0.115
CCGATGAG | 0.0417
TACATGTA | 0.27
ATAATCAG | 0.225
AAACCCAG | 0.0892

Sequence | PBM E-score
AGATGGAG | -0.0255
CGTTCGTC | 0.248
CTGCCGCA | -0.0367
ATTTCTCC | -0.0308
GCGCAGTA | 0.149
ACGGGATC | -0.0506
ATAATCTA | 0.185
CCTGACTA | 0.351
AATATGGA | 0.0714
ATAAGAAT | 0.284
ACTAATCT | 0.135
CGATCGAC | 0.272
ACGCAGAC | 0.0915
TACAACTA | 0.0174
AGAAGGTA | 0.103
AATAAATG | 0.0809
CCCTAACC | -0.157
ACATAATA | 0.178
CTTACGTC | -0.0353
AATTCCAG | 0.257
AATCGACA | 0.304
CGTCAAGC | -0.0629
GCAGTTAC | 0.128
ACATCGAA | 0.169
AATTCGCC | 0.154
AGCGCGCA | 0.355

Sequence | PBM E-score
CGCCGGCG | 0.301
GATCAACA | 0.131
ACTACTAA | 0.158
AAAAGTAT | 0.0548
AGAGTTGG | -0.0857
GATACCCA | 0.122
ATATTTGG | 0.146
AATCCGAT | 0.25
CGACGTTA | 0.276
TATGTGGA | 0.146
AAACTAAA | 0.141
CTTACATA | 0.278
CGAATAGC | 0.0486
CCACCATA | -0.0653
AAGTCGAA | -0.0588
GATTGTAC | -0.082
AGTTATAA | -0.037
CCCGCTCC | -0.37
TCCTCACA | -0.115
CCTGCTAG | -0.182
CCAAATCA | -0.041
